# Only some compounds are listed: those with a hit (about 2.3% of all), similar ones and a draw of the others.
# CHO-K1 Ca antag: counter-screen for M1 antagonists: effect in parental CHO-K1 cells; ATP-induced calcium, Fluo-8 fluorescence; inhibition, % at 3 µM; actives 0.6% (n = 360,000); AID 602250;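 active = inhibition above a per-plate cutoff, the plate's mean sample inhibition plus 3 SD, cut at about 24% in these data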
# M1 antag: human M1 muscarinic receptor antagonists, primary screen, CHO-K1 cells, Fluo-8 calcium fluorescence, 1536-well | Muscarinic acetylcholine receptor M1 (Homo sapiens), P11229 | AID 588852, 2011 | actives 1.3% (n = 360,000) | inhibition, % at 3 µM | CHO-K1 hM1, ACh EC80 antagonist;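 active = percent inhibition above its own plate's cutoff, namely the mean of that plate's compound wells plus 3 SD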;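 also: peak over basal fluorescence ratio during 140 s after agonist addition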
# Target sequence (P11229 whole entry, looked up): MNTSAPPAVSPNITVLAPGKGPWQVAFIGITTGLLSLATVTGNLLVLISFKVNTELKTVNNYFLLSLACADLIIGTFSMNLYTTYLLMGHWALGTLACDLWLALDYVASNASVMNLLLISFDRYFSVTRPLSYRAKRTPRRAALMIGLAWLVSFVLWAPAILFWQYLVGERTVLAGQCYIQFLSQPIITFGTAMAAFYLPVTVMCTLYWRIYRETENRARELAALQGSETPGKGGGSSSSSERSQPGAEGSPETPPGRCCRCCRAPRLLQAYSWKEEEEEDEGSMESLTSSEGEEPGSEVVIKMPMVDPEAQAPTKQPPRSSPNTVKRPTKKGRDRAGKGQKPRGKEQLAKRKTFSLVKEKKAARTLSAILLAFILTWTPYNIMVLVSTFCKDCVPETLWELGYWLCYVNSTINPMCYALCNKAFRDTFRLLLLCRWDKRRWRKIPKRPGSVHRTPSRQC
# CHRM1 agonist: human M1 muscarinic receptor agonists, primary screen, Fluo-8 calcium fluorescence, CHO-K1 cells, HTS; Muscarinic acetylcholine receptor M1 (Homo sapiens), P11229; CHO-K1 hM1, agonist mode; 0% DMSO, 100% acetylcholine EC100; activation, % at 3 µM; actives 0.33% (n = 360,000); AID 588814, 2011;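 active = activation above the run's mean compound activation plus 3 SD, cut at about 16% in these data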;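 also: peak over basal fluorescence ratio within a 140 s kinetic read after compound addition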
# M1 PAM parental: nonselective calcium activators in parental CHO-K1 cells, primary screen, counter-screen for M1 PAM project, cell-based, Fluo-8 calcium fluorescence, full deck, 1536-well; activation, % at 3 µM; ATP EC20; 0% at ATP EC20, 100% at ATP max; actives 0.02% (n = 360,000); AID 602247, 2012;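 active = activation above the run cutoff, the mean activation of all test compounds plus 3 SD, cut at about 40% in these data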;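 also: peak over basal fluorescence ratio in a 140 s read after ATP addition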
# CHRM1 PAM: human M1 muscarinic receptor positive allosteric modulators, primary screen, CHO-K1 cells, Fluo-8 calcium fluorescence, 1536-well. CHO-K1 hM1, ACh EC20; 0% = ACh EC20, 100% = maximal ACh. activation, % at 3 µM. actives 0.088% (n = 360,000); in the data active = activation above about 19%, passing the limit was not always enough
# M1 ag parental: counter-screen for M1 agonists: effect in parental CHO-K1 cells; AID 602248, 2012; activation, % at 3 µM; Fluo-8 calcium fluorescence; scaled to maximal ATP response, vehicle zero; actives 0.48% (n = 360,000); in the data active = activation above about 15%;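 also: untransfected CHO-K1 host cells lacking M1 receptor as counterscreen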
# A number is an active result; - = inactive; . = no result given.
SMILES,CHO-K1 Ca antag,M1 antag,CHRM1 agonist,M1 PAM parental,CHRM1 PAM,M1 ag parental
Cc1cc(C(=O)N2CCN(c3ccc([N+](=O)[O-])cc3)CC2)n[nH]1,-,-,-,-,-,-
O=C(O)c1ccc2c(=O)n(-c3ccc(F)cc3)c(=S)[nH]c2c1,-,38,-,-,-,-
N=c1c2c(n(Cc3ccc(Cl)c(Cl)c3)c3c1CCC3)CCCC2,-,-,-,-,-,-
O=C(Nc1cccc(-c2nc3ccccc3s2)c1)c1cccs1,-,30,-,-,-,-
O=C(O)c1ccc(-n2c(=O)c3ccccc3c3ccccc3c2=O)cc1,31,-,-,-,-,-
COc1ccc(-c2sc3ccc(-c4ccc5c(c4)OCO5)cc3c2-c2ccc(OC)nc2)cc1,-,-,-,-,-,-
O=C(O)c1ccc(CSc2nc3ccccc3c(=O)n2-c2ccccc2)cc1,-,-,-,-,-,-
CC[n+]1c(/C=C/N(C)c2ccccc2)n(-c2ccccc2)c2ccc(-c3nc4ccccc4s3)cc21,34,98,-,-,-,-
CCCCCC(=O)Nc1ccc(C(=O)COC(=O)CN2C(=O)NC3(CCCC3)C2=O)cc1,-,-,-,-,-,-
C[C@H](CO)N1C[C@H](C)[C@@H](CN(C)S(C)(=O)=O)Oc2ccc(NC(=O)CCN3CCOCC3)cc2C1=O,-,-,-,-,-,-
N#CCc1nn2c(-c3ccccc3)ccnc2c1C#N,-,-,-,-,-,-
COc1ccc(CC(=O)Nc2nc(-c3ccc(OC)c(OC)c3)cs2)cc1OC,-,-,16,-,-,-
COc1cc(NC(=O)c2cc(C)no2)cc(OC)c1OC,-,-,-,-,-,-
COc1cccc(CNS(=O)(=O)c2c(C)nc3sccn3c2=O)c1,-,-,-,-,-,-
COC(=O)C1=C(C)N(Cc2ccccc2)C(=NCCN2CCOCC2)N[C@H]1CCc1ccccc1,-,-,-,-,-,-
CN(Cc1ccccc1)C(=O)c1cccc(NC(=O)Cc2ccc([N+](=O)[O-])cc2)c1,-,-,-,-,-,-
Cc1c(C(=O)OCC(=O)NCCN2C(=O)CSC2=O)cccc1[N+](=O)[O-],29.8,-,-,-,-,-
CCOC(=O)/C(=C\C=C1/Sc2ccccc2N1CC)C(C)=O,-,-,47,-,-,38
O=C(CCC(=O)Nc1ccccc1Cl)NN=C1CCCC1,-,-,-,-,-,-
C/C(=N/NC(=O)CNC(=O)c1ccccc1F)c1ccc2c(c1)CCCC2,-,-,-,-,-,-
O=c1nc(-c2ccccc2)c2cc(Br)ccc2[nH]1,-,-,-,-,-,-
CC(=O)O[C@@H](Cc1ccc(O)cc1)C(=O)CC(C)C,-,.,.,-,.,-
CC(C)(C)OC(=O)N1CCCC(C(=O)Nc2cccc(C(=O)NCCc3ccccc3)c2)C1 (centres undefined),-,-,-,-,-,-
Cc1c(Br)c([N+](=O)[O-])nn1CCCC(=O)Nc1c(C)n(C)n(-c2ccccc2)c1=O,-,82,-,-,-,-
COc1ccc(C(=O)C2CCCN(C(=O)Cn3cncn3)C2)cc1OC (centres undefined),-,-,-,-,-,-
CCCOC1CCCN(C(=O)c2cc(Cl)c(Cl)cc2C(=O)O)C1 (centres undefined),-,51.7,59.7,-,-,-
CCOC(=O)C1CCCN(C(=S)Nc2ccc(C)cc2C)C1 (centres undefined),-,83,85,-,-,-
CCN1CCN(c2ccc(NC(=O)CCc3c(C)nc4c(-c5ccc(F)cc5)c(C)nn4c3C)cc2)CC1,-,33.5,-,-,-,-
O=C(NCCCN1CCc2ccccc2C1)Nc1ccc(Br)cc1,-,43.6,-,-,-,-

# Compound activity deposited in PubChem by The Scripps Research Institute Molecular Screening Center.
